# Data reported in PubChem BioAssay (NCI).
# This is part of a sample that, as a whole, favours compounds with a hit. Of some 83,000 tested, about 20% had one in any assay.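 Cell lines were cultured in 96-well plates, exposed to a single compound concentration, and assessed for percent growth 48 hours later.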 A number with no mark means an inactive call. Active and inactive are the calls of the source. Rule for the calls: active = growth percent below 10; inactive = the rest.
# Experiments:
# Assay in all cases: NCI-60 one-dose screen, 48 h (100 = growth as untreated, 0 = no growth, -100 = all killed)
# Conditions in all cases: 10 µM unless noted
# DU-145 prostate = tested on: DU-145 prostate
# K-562 leukemia = tested on: K-562 leukemia
# MALME-3M melanoma = tested on: MALME-3M melanoma
# MDA-MB-231 breast = tested on: MDA-MB-231 breast
# RXF 393 renal = tested on: RXF 393 renal
# SF-268 CNS = tested on: SF-268 CNS
# SF-295 CNS = tested on: SF-295 CNS
# SF-539 CNS = tested on: SF-539 CNS
# UACC-257 melanoma = tested on: UACC-257 melanoma
# M14 melanoma = tested on: M14 melanoma
# HCT-15 colon = tested on: HCT-15 colon
# HT29 colon = tested on: HT29 colon
# SNB-75 CNS = tested on: SNB-75 CNS
# SNB-19 CNS = tested on: SNB-19 CNS
# U251 CNS = tested on: U251 CNS
# PC-3 prostate = tested on: PC-3 prostate
# SK-MEL-5 melanoma = tested on: SK-MEL-5 melanoma
# UACC-62 melanoma = tested on: UACC-62 melanoma
# LOX IMVI melanoma = tested on: LOX IMVI melanoma
# SK-MEL-28 melanoma = tested on: SK-MEL-28 melanoma
SMILES,growth (DU-145 prostate),growth (K-562 leukemia),growth (MALME-3M melanoma),growth (MDA-MB-231 breast),growth (RXF 393 renal),growth (SF-268 CNS),growth (SF-295 CNS),growth (SF-539 CNS),growth (UACC-257 melanoma),growth (M14 melanoma),growth (HCT-15 colon),growth (HT29 colon),growth (SNB-75 CNS),growth (SNB-19 CNS) [%],growth (U251 CNS),growth (PC-3 prostate),growth (SK-MEL-5 melanoma),growth (UACC-62 melanoma),growth (LOX IMVI melanoma),growth (SK-MEL-28 melanoma)
CNc1ccc(NC)c2c1C(=O)c1ccccc1C2=O,92.6%,96%,120%,77.2%,75%,76.4%,65.9%,56%,85.2%,113%,77.1%,98.7%,52.3%,85.5,87%,84%,93.6%,87.9%,84.9%,102%
CC1=NOC(=O)/C1=C\c1ccc(O)cc1,111%,98.2%,100%,95.1%,115%,98.4%,99.6%,98.8%,101%,103%,104%,106%,77.9%,99,101%,101%,101%,100%,96.8%,103%
COc1cccc(-c2nn(-c3ccccc3)cc2-c2ccnc(NCCNC(=O)Nc3ccc(Cl)c(Cl)c3)c2)c1,2.24% (active),2.28% (active),25.3%,-22.9% (active),-9.27% (active),9.11% (active),2.94% (active),-0.925% (active),16%,-36.8% (active),7.83% (active),-20.5% (active),-1.39% (active),28.9,-11.6% (active),4.19% (active),3.01% (active),-14.2% (active),-68.8% (active),16.1%
COc1cc(C2CC(=O)Nc3c2c(C)nn3-c2nc3ccccc3[nH]2)c(OC)c(OC)c1OC (stereo not given),53.8%,20.5%,55.1%,72.3%,61.5%,50.9%,19.8%,63.7%,60.6%,17%,33%,80.7%,1.94% (active),62.9,42%,51.9%,46.7%,40.7%,67.7%,72.3%
O=C(c1ccccc1)c1c(/C=C/c2ccc(Cl)cc2)nc2ccccc2c1/C=C/c1cccs1,107%,83.6%,99.3%,94.4%,104%,93.5%,102%,97.3%,87.7%,96.8%,96.6%,100%,84.1%,89.7,93.5%,91.8%,100%,87.4%,94.2%,102%
N#Cc1c(N2CCNCC2)nc2sc3cc(Cl)c(Cl)cc3n2c1=N,122%,77.4%,119%,84.1%,19.1%,117%,113%,86.1%,124%,106%,122%,98.7%,62.2%,98.5,107%,94.2%,89.9%,82.6%,93.5%,120%
CCCCCCCCCCCCCCCCCCOc1ccccc1CC(=O)OCCC[N+](C)(C)C,60.5%,37.4%,52.7%,45.9%,-18.2% (active),53.2%,75.4%,52.1%,84.7%,46.3%,78.7%,40%,40.6%,34.2,24.2%,36.8%,43.2%,54.2%,36.4%,66.8%
COC(=O)[C@]12CC[C@@H](C)[C@H](C)[C@@H]1C1=CC[C@@H]3[C@@]4(C)C(C=O)=C[C@@](C)(CO)[C@@H]4[C@H](O)C[C@@]3(C)[C@]1(C)CC2,-30% (active),6.68% (active),-70.7% (active),-47.6% (active),-82% (active),-0.0873% (active),-15.6% (active),-44% (active),-48.4% (active),-51.5% (active),-68.1% (active),-37.7% (active),3.2% (active),24.4,-19% (active),-0.105% (active),-85.7% (active),-34.5% (active),-97.9% (active),-34.5% (active)
COC(=O)[C@]12CC[C@@H](C)[C@H](C)[C@@H]1C1=CC[C@@H]3[C@@]4(C)C(C=O)=C[C@@](C)(COC(=O)c5ccco5)[C@@H]4C(=O)C[C@@]3(C)[C@]1(C)CC2,42%,22.7%,-17% (active),39.4%,47.6%,44.9%,34.4%,57.7%,-38.9% (active),6.34% (active),25.2%,29.9%,34.8%,39.7,33.9%,11.1%,-84.8% (active),-23.8% (active),26.6%,24.9%
Cc1ccc(C(=NN=C(N)N)c2ccc(C)cc2)cc1,-16.6% (active),5.03% (active),40.4%,-11.3% (active),-16.1% (active),16.7%,0.547% (active),-2.53% (active),25.9%,-74.7% (active),11.6%,0.831% (active),-1.11% (active),30.4,6.36% (active),16.3%,-68.6% (active),31.6%,-28.3% (active),21.4%
COc1cccc(-c2nn(-c3ccccc3)cc2-c2ccnc(NCCCNC(=O)c3ccccc3)c2)c1,64.7%,11.2%,57.5%,45.9%,63.3%,66.2%,51.5%,80.2%,40.7%,33.3%,33%,8.81% (active),60.1%,70.4,43.3%,26.2%,5.44% (active),33.8%,66.1%,67.8%
Cc1cc(O)c(C2=NN(c3ccc(S(N)(=O)=O)cc3)C(c3ccccc3Cl)C2)cc1Cl (stereo not given),4.85% (active),-18% (active),34.9%,20%,-11.7% (active),11.6%,63%,41.9%,65.2%,-11.9% (active),34.8%,0.516% (active),41.7%,58.1,7.79% (active),10.9%,36.5%,45.1%,-83.7% (active),63.2%
COc1cc(C(=O)c2cc(C)c3[nH]c4ccc(Cl)cc4c3c2C)cc(OC)c1OC,-19.7% (active),13.6%,27.9%,22.1%,36.6%,25.5%,4.51% (active),-10.1% (active),68%,17.5%,7.42% (active),18.6%,22.9%,35.6,20%,27.3%,-55.8% (active),42.6%,8.56% (active),53.6%
OC(c1cccc(-n2ccc(C(F)(F)F)n2)c1)c1cnccc1NC1CCCCCC1 (stereo not given),2.76% (active),3.64% (active),-79% (active),-76.4% (active),14.2%,64.4%,81.3%,61.3%,-17.8% (active),-75.1% (active),-39.2% (active),-0.162% (active),64.4%,71.1,-42.6% (active),41.2%,33.8%,32.2%,-91.4% (active),-65.3% (active)
